Among the data in PubChem BioAssay (NCATS) are Potency, viability (% of control) and viability, % of control values, retold here.

Assay [1] can be described thus: Viability qHTS for spleen associated tyrosine kinase inhibitor (SYKi) naive MV4-11 cells (AID 1963823). Also: nearly all actives have a fitted effect of over 40% in size. Summed up: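 Read-out: CellTiter-Glo luminescence. Exposure: 72 hr, 37 C, 5% CO2, 95% humidity. Cells: MV4-11 without SYK inhibitor history, 500/well, qHTS format.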
(In general: qHTS replaces the single test concentration by a dilution series.)

Assay [2] can be described thus: Viability qHTS for spleen associated tyrosine kinase inhibitor (SYKi) drug resistant MV4-11 cells (AID 1963824). Also: nearly all actives have a fitted effect of over 35% in size. Summed up:
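SYK inhibitor-resistant MV4-11 AML cells, 500 per well, added to predispensed compounds and incubated 72 hr at 37 C, 5% CO2. Viability measured by CellTiter-Glo luminescence after 10 min at room temperature.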

Records with an inconclusive call do not appear. Unmarked numbers belong to inactive results. Activity calls are given as the source filed them. Calls follow the shape of the dose curve; as a rule, active = well fitted cell-killing curve with a large enough effect; inconclusive = small, poorly fitted or top-dose-only effect, or effect the other way; inactive = no such curve, though single readings can be large or run the other way.
Potency is read from the fitted curve at half-maximal effect.

Turning to `C=C1CCC2C(C)(C(=O)O)CCCC2(C)C1CC/C(=C\CO)CO` (stereo unspecified), the Potency entry in assay [1] and in assay [2] was “inactive” in each case.

As for `COc1cc(C(=O)O)ccc1OC1OC(CO)C(O)C(O)C1O` (stereo unspecified), the Potency entry in assay [1] and in assay [2] was “inactive” in each case.

In the case of `CC(C)=CC/C=C(/C)[C@H]1CC[C@]2(C)[C@@H]1[C@H](O)CC1[C@@]3(C)CC[C@H](O)C(C)(C)[C@@H]3[C@@H](O[C@@H]3O[C@H](CO)[C@@H](O)[C@H](O)[C@H]3O[C@@H]3O[C@@H](C)[C@H](O)[C@@H](O)[C@H]3O)C[C@]12C` (stereo partly specified), the Potency entry in assay [1] and in assay [2] was “inactive” in each case.

Consider `CC(=O)N1c2ccccc2C2(O)CC3C(=O)NC(CC(C)C)C(=O)N3C12` (stereo unspecified), for which the Potency result in assay [1] and in assay [2] was “inactive” each time.

In the case of `CC(C)C[C@@H]1NC(=O)[C@@H](Cc2ccccc2)NC(=O)C(CCCCCC(=O)C2CO2)NC(=O)[C@@H]2CCCCN2C1=O` (stereo partly specified), the Potency was 0.0252 µM (active) in assay [1] and 0.0126 µM (active) in assay [2].

With `CC(=O)Nc1cccc2c1c(Sc1ccc(Cl)cc1)c(C)n2CC(=O)O`, the Potency entry in assay [1] and in assay [2] was “inactive” throughout.

In the case of `CC1=CC2/C=C(\C)CCC(O)C(=O)C(O)CC(=O)C23C(=O)NC(CC(C)C)C3C1C` (stereo unspecified), the Potency in assay [1] was 10 µM (active); in assay [2] it was 11.2 µM (active).

`CC(=O)/C=C/C1(O)C(C)CC(O[C@@H]2O[C@H](CO)[C@@H](O)[C@H](O)[C@H]2O)CC1(C)C` (stereo partly specified): the Potency result in assay [1] and in assay [2] was “inactive” each time.

Turning to `Nc1nonc1-c1nc2cnccc2n1C1CC1`, the Potency in assay [1] is 2.06 µM (active); in assay [2] it was 2.31 µM (active).

For `C[C@@H]1O[C@@H](O[C@H]2[C@@H]3C=CO[C@@H](O[C@@H]4O[C@H](CO)[C@@H](O)[C@H](O)[C@H]4O)[C@@H]3[C@@]3(CO)O[C@@H]23)[C@H](O)[C@H](OC(=O)/C=C/c2ccc(O)c(O)c2)[C@H]1O`, the Potency entry in assay [1] and in assay [2] was “inactive” each time.

Regarding `C=CC1C(O[C@@H]2O[C@H](CO)[C@@H](O)[C@H](O)[C@H]2O)OC=C(C(=O)OC)C1CC(=O)O` (stereo partly specified), the Potency entry in assay [1] and in assay [2] was “inactive” throughout.

`C/C(=C\CCC(C)(O)c1ccc(C)cc1)C(=O)O` (stereo unspecified): the Potency result in assay [1] and in assay [2] was “inactive” in each case.

Turning to `CNCc1cc(-c2ccccc2F)n(S(=O)(=O)c2cccnc2)c1`, the Potency result in assay [1] is “inactive”. For the same compound, the Potency in assay [2] is 13 µM (active).

As to `CC(=O)N[C@H]1[C@H](O[C@H]2CC[C@@]3(C)C(CC[C@]4(C)C3CC=C3C5CC(C)(C)CC[C@]5(C(=O)O)[C@H](O)C[C@]34C)C2(C)C)O[C@H](CO[C@@H]2OC[C@H](O)[C@H](O)[C@H]2O[C@@H]2OC[C@@H](O)[C@H](O)[C@H]2O)[C@@H](O)[C@@H]1O` (stereo partly specified), the viability (% of control) in assay [1] is 83.2% [at 9.25 µM]. For the same compound, in assay [2], the viability, % of control was 113% [at 9.25 µM].

As for `C=CS(=O)(=O)NC1CCN(C(=O)CNc2cc(I)c(Cl)cc2OC)CC1`, the Potency was 3.26 µM (active) in assay [1] and 2.06 µM (active) in assay [2].

Consider `CCCOc1ccc(-c2nc(OC)c3ccccc3n2)cc1`, for which the Potency result in assay [1] and in assay [2] was “inactive” throughout.

On to `CC1(C)CCC2(C(=O)OC3OC(COC4OC(CO)C(O)C(O)C4O)C(O)C(O)C3O)CCC3(C)C(=CCC4C5(C)CCC(O)C(C)(C(=O)O)C5CCC43C)C2C1O` (stereo unspecified), for which the viability (% of control) in assay [1] is 83.4% [at 9.25 µM]. For the same compound, in assay [2], the viability, % of control is 102% [at 9.25 µM].

In the case of `C=CC(C)(O)CC/C=C(\C)C(=O)OC1CC2(C(=O)O)CCC3(C)C(=CCC4C5(C)CCC(OC6OC(COC7OCC(O)C(O)C7O)C(O)C(OC7OCC(O)C(O)C7O)C6OC6OC(CO)C(O)C(O)C6OC6OCC(O)C(O)C6O)C(C)(C)C5CCC43C)C2CC1(C)C` (stereo unspecified), the viability (% of control) in assay [1] is 73.5% [at 9.25 µM]. For the same compound, the viability, % of control in assay [2] is 68% [at 9.25 µM].

Turning to `CC1(C)OC(=O)C(OCC2CC2)=C1c1ccc(S(C)(=O)=O)cc1`, the Potency entry in assay [1] and in assay [2] was “inactive” throughout.

In the case of `C=C1[C@H]2CC[C@H](C(=O)O)[C@@]23CC[C@H](C3)C1(C)C`, the Potency result in assay [1] and in assay [2] was “inactive” throughout.

`C=C1C(=O)O[C@H]2C[C@@H](C)[C@@H]3CCC(=O)[C@@]3(C)C[C@H]12`: the Potency in assay [1] is 4.11 µM (active); in assay [2], 2.59 µM (active).

In the case of `O=C(OC1C=C(CO)C2C(OC3OC(CO)C(O)C(O)C3O)OC=CC12O)c1ccc(O)cc1` (stereo unspecified), the Potency entry in assay [1] and in assay [2] was “inactive” each time.

Consider `CNc1nc(Cc2ccccc2)nc2c1CCNC[C@@H]2C`, for which the Potency result in assay [1] was “inactive”. For the same compound, the Potency in assay [2] is 11.6 µM (active).

Turning to `Cc1cc2c(N3CCCC3)nc(N3CCCC3)nc2n1C`, the Potency was 8.2 µM (active) in assay [1] and 7.31 µM (active) in assay [2].

As to `O=C(NC1CCN(CCCCC2(C(=O)NCC(F)(F)F)c3ccccc3-c3ccccc32)CC1)c1ccccc1-c1ccc(C(F)(F)F)cc1`, the Potency in assay [1] and in assay [2] was 2.59 µM (active) each time.

Consider `CCCc1cc(C)[nH]c(=O)c1CNC(=O)c1cc(-c2ccnc(N3CCN(C)CC3)c2)cc2c1cnn2C(C)C`, for which the Potency in assay [1] is 14.8 µM (active); in assay [2], 11.8 µM (active).

Take `COC(=O)CCc1cc2ccoc2c(OC)c1O[C@@H]1O[C@H](CO)[C@@H](O)[C@H](O)[C@H]1O`: the Potency result in assay [1] and in assay [2] was “inactive” in each case.

In the case of `O=[N+]([O-])c1cccc2[nH]c(CNc3nc(N4CCOCC4)nc4c3ncn4-c3ccsc3)nc12`, the Potency was 0.0146 µM (active) in assay [1] and 0.0206 µM (active) in assay [2].
